Molecules are shown by their SMILES. The campaign covered roughly 48,000 compounds. About 13,000 (27%) showed an effect of 50% or more. This is one part of the list.

In the assay the test system is Wolbachia pipientis. The assay can be described thus: Anti-Wolbachia Cell-Based Screen. Format: functional. On the set-up: scale not given: in the data most compounds retested in dose-response had high values. The settings on record: 5 µM.
Regarding `Cc1ccn(CC(=O)Nc2cc(-c3ccncc3)[nH]n2)n1`, the “Percent Effect” value worked out at -0.1185%. Turning to `O=c1[nH]c2c(c(=O)n1C1CCCCC1)CCC2Nc1ccccc1` (stereo not drawn), the “Percent Effect” value is on record as -8.343%.

Regarding `c1cnc2nc(N3CCc4c(ncn4C4CC4)C3)ccc2n1`, the “Percent Effect” value was 1.111%. To `O=C(CCc1cn[nH]c1)N1CCC(C2CCN(c3ncccn3)CC2)C1` (stereo not drawn) belongs -3.024%; to `COCCN1CCCC1c1nccnc1Nc1nccs1` (stereo not drawn), 95.24%. In the case of `CC(=O)Nc1ncc(S(=O)(=O)N2CCC(C)CC2)s1` it was -4.256%.

Consider `CC(C)N1CCC(C(=O)NC[C@H]2CCc3ccccc3O2)CC1`, for which the “Percent Effect” value is reported as -3.949%. To `CN(Cc1ccc(C2CC(=O)Nc3n[nH]cc32)o1)S(C)(=O)=O` (stereo not drawn) belongs 5.804%. To `Cn1cc(C[C@H]2[C@@H](OCC3CC3)CCN2C(=O)c2ccc[nH]2)cn1` belongs -34.09%. In the case of `Cc1noc(C)c1C(=O)N1CCCN(Cc2cscn2)CC1` it was 110.4%; in that of `CNS(=O)(=O)c1ccccc1N1CCN(C(C)C(N)=O)CC1` (stereo not drawn), -9.322%.

For `CN(C)CC(=O)N1C[C@@H]2CC[C@H](Oc3ccccc3Cl)[C@@H]2C1`, the “Percent Effect” value was -7.066%. In the case of `COc1cc(-c2cnnc(NCC3CC3)n2)cc(OC)c1OC` it was 22.6%; in that of `Cc1ncc2c(n1)CN(CCOc1ccc3c(c1)CCC(=O)N3)CC2`, 3.437%; in that of `CNC(=O)c1cn[nH]c1C1CCCN1C(=O)c1ccccn1` (stereo not drawn), 122.3%. As for `CCCN(C(=O)c1cnccn1)c1nc2c(s1)CCc1c-2cnn1C`, the “Percent Effect” value turned out to be 84.76%.

In the case of `CCc1nc(CN2CCCC(NCc3nc(C)c(C)o3)C2)no1` (stereo not drawn), the “Percent Effect” value amounted to 135.7%. Consider `CCOCC(O)CN1CCN(C(=O)c2ccc(N(C)C)nc2)CC1` (stereo not drawn), for which the “Percent Effect” value was -21.06%. In the case of `O=C(COc1ccc2cccnc2c1)N1CCN[C@H]2CS(=O)(=O)C[C@H]21` it was 2.711%; in that of `CCN(C(=O)CN1CCC(c2ccccc2)C1)C1CC1` (stereo not drawn), 4.674%. For `COc1ncccc1NC(=O)N(CC(C)C)C1CC1`, the “Percent Effect” value came out at 114.6%. To `COc1ccc(CN2C[C@@H]3COC[C@H](N4CCN(C)CC4)[C@@H]3C2)cc1.O=C(O)C(F)(F)F.O=C(O)C(F)(F)F.O=C(O)C(F)(F)F` belongs -28.1%; to `Cc1nc(CN2CCCC2c2ccsc2)nc2ccccc12` (stereo not drawn), 1.892%; to `Cn1cncc1-c1nnc([C@H]2CCN(Cc3ccc(CO)o3)C2)o1`, -1.062%.

As for `COc1ccc(F)c(CN2CCCC(O)(CNCc3ncc[nH]3)C2=O)c1` (stereo not drawn), the “Percent Effect” value is on record as 0.3473%.

As for `COc1cccc(CN2CCN(Cc3ccc4nonc4c3)CC2=O)c1`, the “Percent Effect” value stood at -14.94%. Regarding `CS(=O)(=O)N1CCOCC2(CN(Cc3ccco3)CCO2)C1.O=C(O)C(F)(F)F` (stereo not drawn), the “Percent Effect” value is -8.773%. To `CCCS(=O)(=O)N1CCN(c2cc(-n3cnc(C)c3C)ncn2)CC1` belongs -4.672%; to `O=C1N(Cc2cccc(F)c2F)CCCC1(O)CNCC1CCCCC1` (stereo not drawn), -14.65%. In the case of `CC(C)n1nc(Cn2cccn2)c2c1CN(C1CCOCC1)C2.O=C(O)C(F)(F)F`, the “Percent Effect” value is on record as -12.7%. To `CCCN1CCCC2(CCN(C(=O)CCCn3cncn3)C2)C1=O` (stereo not drawn) belongs -10.51%; to `CC(C)n1cnnc1CN1CCC2(CCCN(C3CCCCC3)C2=O)C1` (stereo not drawn), 113.2%. In the case of `COc1c(Br)cccc1CCNC(=O)c1ccon1` it was -9.617%; in that of `CN(C)C(=O)CO[C@H]1CN(Cc2nccs2)[C@@H]2COC[C@H]12.O=C(O)C(F)(F)F`, 104.4%; in that of `CCOc1ncnc2c1CCN(S(=O)(=O)C1CC1)CC2`, 10.58%. Turning to `COCC(=O)N(Cc1cccnc1)CC1CCN(C2CCCC2)CC1`, the “Percent Effect” value came to -6.321%. In the case of `Cn1nc(CN2CCCC2)c2c1CN(C(=O)Nc1cccc(F)c1)CC2.O=C(O)C(F)(F)F` it was -17.26%. To `CN(Cc1ccco1)C1CCC12CCN(C(=O)N1CCCC1)CC2.O=C(O)C(F)(F)F` (stereo not drawn) belongs -11.51%; to `Cc1ccccc1N1CCN(C(=O)Cn2ccnc2)CC1=O`, -5.789%. In the case of `CCOc1ncccc1NC(=O)c1cc2c(s1)CCC2` it was -11.29%; in that of `O=C(Cc1cccs1)NCc1ccnc(OC2CCOCC2)c1`, -13.9%. `Cl.O=C1C(NCc2ccc3c(c2)CCO3)CCN1Cc1ccccc1` (stereo not drawn): the “Percent Effect” value is -4.636%.

As to `COc1cc(NC(=O)c2ccccc2F)c(C(=O)N(C)C)cc1OC`, the “Percent Effect” value is recorded as -7.835%. To `O=C(c1ccccn1)N1C[C@@H]2CC[C@H](C1)N(C(=O)CCc1cccs1)C2` belongs -9.254%; to `CN(CCC(F)(F)F)c1nc2ccccc2c(=O)[nH]1`, -5.931%. In the case of `c1ccc(OC2CCCC2)c(CNC2CCc3ncnn3C2)c1` (stereo not drawn) it was 12.7%; in that of `CN(C)c1cccc(C(=O)N2CCCSCC2CN2CCCC2)c1` (stereo not drawn), 112.4%. To `CC(C)N(CC(N)=O)C(=O)c1cc(F)ccc1N1CCN(C)CC1` belongs 95.17%; to `O=C(NCc1ccc2c(c1)OCO2)[C@@H]1C=CCN1c1ncccn1`, 142.5%. `CCn1cc(CN2CCCN(C(=O)CCc3cnn(C)c3)CC2)cn1`: the “Percent Effect” value is on record as 103.4%.

As to `CC(CNC(=O)c1ccc(C#N)cc1)N1CCc2ccccc21` (stereo not drawn), the “Percent Effect” value is listed as -4.664%. To `CC(C)CNC(=O)C1=NOC2(CCN(Cc3cccc(C#N)c3)C2)C1` (stereo not drawn) belongs 102.8%.

Take `O=C(CCn1ccccc1=O)Nc1ccc(I)cc1`: the “Percent Effect” value is on record as -0.04239%. In the case of `CC(=O)N(Cc1noc(C2CC2)n1)C1CCN(Cc2nccn2C)C1` (stereo not drawn) it was 3.362%.

Regarding `COc1c(C)cnc(CN2CCOC(Cn3nc(C)nc3C)C2)c1C` (stereo not drawn), the “Percent Effect” value is given as -9.057%. To `N#Cc1cccc(C(=O)N2C[C@H]3CC[C@@H]2CN(C(=O)C2CCC2)C3)c1` belongs -9.215%; to `COc1ccccc1C(=O)NCc1n[nH]c(C)n1`, 3.11%. To `CCSc1ccc(C(=O)N2CCCCC2C(=O)NC(C)(C)C)cn1` (stereo not drawn) belongs 116.3%; to `O=C([C@@H]1CCO[C@@H]2CCN(Cc3cccnc3)C[C@H]21)N1CCCCO1`, 13.27%.

As to `Cc1ccc(C(=O)N2CCc3ncnc(-c4cnn(C)c4)c3CC2)cn1.O=C(O)C(F)(F)F`, the “Percent Effect” value is 114%. In the case of `COCCN1CCO[C@@H]2CN(Cc3ccc(C)o3)C[C@@H]2C1.O=C(O)C(F)(F)F.O=C(O)C(F)(F)F` it was 4.147%.

As for `CC(C)c1nc(C2CCCN(C(=O)CCn3ccnc3)C2)no1` (stereo not drawn), the “Percent Effect” value is -0.5429%. In the case of `Cc1cn[nH]c1C1CCCCN1C(=O)CCc1c(C)n[nH]c1C` (stereo not drawn) it was 119.5%; in that of `CCCN1CCN(S(=O)(=O)c2ccccc2OC)[C@H]2CS(=O)(=O)C[C@H]21`, -12.25%; in that of `CN(C)Cc1ccc(C2CCCCN2C(=O)c2cccnn2)cc1` (stereo not drawn), -5.621%.

As to `COCCN1CCOCC12CCN(c1nccs1)CC2.O=C(O)C(F)(F)F`, the “Percent Effect” value is recorded as 44.08%. For the compound `CN(C)S(=O)(=O)NCc1cccnc1Oc1ccccc1`, the “Percent Effect” value is recorded as -16.22%. On to `CCN1CCN(C(=O)CCC2CCN(C(=O)CCSC)CC2)CC1`, for which the “Percent Effect” value was 1.019%. In the case of `Cn1c(Cn2cccn2)nnc1C1CCCN(c2ccncc2F)C1` (stereo not drawn) it was 5.271%. To `CN1CCC(C(=O)N2CCN(Cc3cccc(Cl)c3)CC2)CC1=O` (stereo not drawn) belongs 1.504%; to `COCCn1c(C(=O)NCC(C)C(=O)O)cc2ccccc21` (stereo not drawn), 18.09%. To `O=C(CCNc1ncccn1)NCc1cccc(OC(F)F)c1` belongs -10.33%; to `O=C1NCCCc2c1oc1ccc(O)c(CN3CCOCC3)c21`, 142.2%; to `Cc1cc(CNS(C)(=O)=O)ccc1N(C)C`, 110.2%.

As to `Cc1ccccc1CNC(=O)N1CCC(n2cncn2)CC1`, the “Percent Effect” value came to 111.6%. To `COc1cc(OC)cc(N2CCC(NC(=O)c3cccn3C)CC2)c1` belongs -13.09%; to `CCc1nc(C2CCCN2C(=O)CCc2ccc3c(c2)OCO3)no1` (stereo not drawn), -10.43%. `CN([C@@H]1CCC[C@@H](n2ccnc2)[C@@H]1O)S(=O)(=O)c1cn(C)cn1`: the “Percent Effect” value is 87.13%. To `Cn1cc(N2C[C@@H]3CN(Cc4ccoc4)C[C@@H]3C2=O)cn1.O=C(O)C(F)(F)F` belongs -5.785%. In the case of `CCc1cc(CNC(=O)N2Cc3ccccc3N(C)CC2C)on1` (stereo not drawn) it was 12.48%; in that of `Cc1ccc(NC2CCN(C(=O)c3cc(C(N)=O)cs3)CC2)nn1`, 7.568%; in that of `CN(C)C(=O)N1CCc2ccc(=O)[nH]c2CC1`, -8.1%. For the compound `CCN1CC2(CCN(C(=O)C(C)Oc3cccc(Cl)c3)CC2)OC1=O` (stereo not drawn), the “Percent Effect” value was -19.97%. In the case of `COc1ccc(CN2CC[C@H](c3nnc(-c4ccco4)o3)C2)cc1` it was 27.76%; in that of `COc1cccc(CN2CCC(O)(c3ccc(C)cn3)CC2)c1OC`, -1.243%; in that of `Cc1cnn(CC2CN(CC(=O)Nc3nnc(C)s3)CCO2)c1` (stereo not drawn), -4.997%.

As for `CCn1cc(S(=O)(=O)N2CCCCCC2c2cc(C)on2)cn1` (stereo not drawn), the “Percent Effect” value worked out at 92.08%. As for `Cc1ccc(CNC(C)c2nnc3n2CCCC3)o1` (stereo not drawn), the “Percent Effect” value is -12.78%. To `Cc1ccc(-c2n[nH]cc2CNCC2CCN(CC(F)(F)F)C2)o1.Cl` (stereo not drawn) belongs -7.389%.

As to `Cc1nc(O)cc(CCNC(=O)c2ccc(CN3CCCCC3)cc2)n1`, the “Percent Effect” value is reported as 2.411%.

In the case of `CCC(=O)N1CC[C@H](O)[C@@H]1Cc1ccccc1`, the “Percent Effect” value is 99.45%. In the case of `O=C(C1CCCC1)N1C[C@@H]2CCN(c3cccnc3)C[C@@H]2C1.O=C(O)C(F)(F)F` it was -15.19%; in that of `O=C(C1CCOCC1)N1C[C@H]2CCC[C@@]2(COc2cccnc2)C1.O=C(O)C(F)(F)F`, 89.34%. Consider `CCN(CC)C(=O)c1ccc(-c2ccsc2)nc1C`, for which the “Percent Effect” value was 7.441%. Regarding `CCN(CC1CCOC1)C(=O)c1cccnc1N1CCOCC1` (stereo not drawn), the “Percent Effect” value came to -1.739%. To `Cn1cc(CC2CCN(C(=O)NCCCc3ccc(O)cc3)C2)cn1` (stereo not drawn) belongs 109.7%; to `Cc1cc(C(=O)N2CCC3(CC2)CC(c2cccnc2)C(=O)N3)no1.O=C(O)C(F)(F)F` (stereo not drawn), 102.9%.

`CCn1ncc2c1C(COCC1CC1)CN(S(=O)(=O)N(C)C)C2.O=C(O)C(F)(F)F` (stereo not drawn): the “Percent Effect” value is 4.655%. In the case of `CC(C)=CCC1(CO)CCCN(Cc2cnc(N3CCOCC3)nc2)C1` (stereo not drawn) it was -21.22%.

Regarding `Cc1ccc(Oc2ncccc2CNC2CCSCC2)cn1`, the “Percent Effect” value is -8.046%.

For the compound `CCc1nnc(CN2CCC(N3CCN(CC)C3=O)CC2)o1`, the “Percent Effect” value amounted to 119.1%. To `Cc1ccc(C(=O)N2CCn3cc(CN4CCCCC4)nc3C2)o1.O=C(O)C(F)(F)F` belongs 18.27%.

On to `Cc1ccc(C(=O)NC2CCCN(CC(N)=O)C2)c(=O)[nH]1` (stereo not drawn), for which the “Percent Effect” value is on record as 108.8%.

Values taken from ChEMBL document CHEMBL3988442, “University of Dundee, Small-Polar-MMV Screening Library” (2021).
